# Reference: PubChem BioAssay (NCATS)
# Records with an inconclusive call do not appear. Values without a mark were called inactive. Calls of active or inactive are those of the source. Calls follow the shape of the dose curve; as a rule, active = well fitted inhibition curve with a large enough effect; inconclusive = small, poorly fitted or top-dose-only effect; inactive = flat fitted curve, though single readings scatter. *1 amine or outer side, *2 acyl side, *3 side chain or, on linkers, in order; H or OH if unused. Where a SMILES comes first, the peptide text is derived from it. [ ]: non-standard residue; d: D form. X4 = CC(C)=CCc1cc(C(O)C(N[*:1])C(=O)[*:2])ccc1O
# Tested on: HaCat
# Assay: Cytotoxic Profiling of Annotated Libraries Using Quantitative High-Throughput Screening (AID 1296008); also: nearly all actives have a fitted effect of over 60% in size
# Settings: Five cell lines viability, CellTiter-Glo ATP luminescence, 48-72 h; max response: stronger effect = lower value
# Procedure, shortened: (§1)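 Cells exposed to compounds for 48 or 72 hr at 37 degrees Celsius. Viability read as ATP-coupled luminescence with CellTiter-Glo after 10 min at room temperature.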
# % is scaled to controls: 0 for no effect and ±100 for the full control effect; potency is read from the fitted curve at half-maximal effect.
SMILES,max response,Potency,outcome
COC(=O)CC(O)CC(O)/C=C/c1c(C)ccc2c1C(O)CC(C)C2 (stereo unspecified),-0.771%,,
COc1cc(O)c2c(c1)C1=C[C@H](O)[C@@H](O)C[C@]1(C)OC2=O,-2.92%,,
CC(C)c1ccc(CO)cc1O[C@@H]1O[C@H](CO)[C@@H](O)[C@H](O)[C@H]1O,1.11%,,
CC(=O)O[C@@H]1[C@H](O)[C@@H](O[C@@H]2O[C@@H](C)[C@H](O[C@@H]3OC[C@@H](O)[C@H](O[C@@H]4OC[C@@H](O)[C@H](O)[C@H]4O)[C@H]3O)[C@@H](O[C@@H]3O[C@H](CO)[C@@H](O)[C@H](O)[C@H]3O)[C@H]2O)[C@H](OC(=O)[C@]23CCC(C)(C)C[C@H]2C2=CCC4[C@@]5(C)CC[C@H](O[C@@H]6O[C@H](C(=O)O)[C@@H](O)[C@H](O[C@@H]7OC[C@@H](O)[C@H](O)[C@H]7O)[C@H]6O[C@@H]6O[C@H](CO)[C@H](O)[C@H](O)[C@H]6O)[C@@](C)(C=O)C5CC[C@@]4(C)[C@]2(C)CC3)O[C@@H]1C (stereo partly specified),0.448%,,
C/C=C(\C)C(=O)O[C@@H]1CC2[C@@H](CC=C3C[C@@H](O[C@H]4C[C@H](OC)[C@H](O[C@H]5C[C@H](OC)[C@H](O[C@@H]6O[C@H](C)[C@@H](O[C@H]7C[C@H](OC)[C@H](O[C@@H]8O[C@H](CO)[C@@H](O)[C@H](O)[C@H]8O)[C@@H](C)O7)[C@H](OC)[C@H]6O)[C@@H](C)O5)[C@@H](C)O4)CC[C@@]32C)[C@@]2(O)CC[C@H](C(C)=O)[C@@]12C (stereo partly specified),-4.54%,,
C=C(CCC1=C(C)[C@H]2[C@H](CC3[C@@H]4CC=C5C[C@@H](O)C[C@@H](O)[C@]5(C)C4[C@H](O)C[C@@]32C)O1)CO[C@@H]1O[C@H](CO)[C@@H](O)[C@H](O)[C@H]1O (stereo partly specified),,4.32 µM (active),
C[C@@H]1CC[C@@]2(OC1)O[C@H]1C[C@H]3[C@@H]4CC=C5C[C@@H](O)CC[C@]5(C)[C@H]4CC[C@]3(C)[C@H]1[C@@H]2C,4.49%,,
COC1=CC(=O)CC(C)C12Oc1cc(OC)cc(O)c1C2=O (stereo unspecified),4.13%,,
CC(C)(C)NS(=O)(=O)c1cncc(-c2cc(F)c3nc(N)nn3c2)c1,-25.2%,,
CC(C)=CCc1cc(C(O)C2NC(=O)CNC(=O)C(Cc3c[nH]c4ccccc34)NC(=O)C3CCCN3C(=O)CNC(=O)C(C(C)C)NC(=O)CNC2=O)ccc1O (stereo unspecified) (cyclo(G[X4]GVGPW); configuration not given here),-16.9%,,
Cc1cc(N2CCN([C@@H]3CN[C@H](C(=O)N4CCSC4)C3)CC2)n(-c2ccccc2)n1,-10.6%,,
CC(=O)N1CCN(Cc2ccc([C@H](C)Nc3nccc(N4C(=O)OC[C@@H]4C(C)C)n3)cc2)CC1,-0.103%,,
C/C(=C\CCC(C)CCO)C(=O)OC1(C)CCC2C(C(=O)O)=COC(OC3OC(CO)C(O)C(O)C3O)C21 (stereo unspecified),-20.6%,,
Cc1cc(C(N)=O)ccc1-n1c(CCC(=O)O)ccc1-c1ccc(-n2ccnc2)cc1,-1.63%,,
NC(=O)c1csc(C2OC(CO)C(O)C2O)n1 (stereo unspecified),2.41%,,
COc1c2c(c(CO)c3c1C(=O)OC3)OC1(C)CCC3(O)C(C)(C)OC(=O)CCC3(C)C1C2 (stereo unspecified),-24.1%,,
CC1=C(C)C(=O)OC(C(C)C2CCC3C4CC=C5CC(OC6OC(COC7OC(CO)C(O)C(O)C7O)C(O)C(O)C6O)CC(O)C5(C)C4CCC23C)C1 (stereo unspecified),-17.7%,,
O=C(NCc1cccc(O)c1)c1cc2cc(F)ccc2[nH]1,-7.37%,,
CCOc1cc(CC(=O)NC(CC(C)C)c2ccccc2N2CCCCC2)ccc1C(=O)O (stereo unspecified),3.59%,,
CC1(C)CC2C(C1)C(C)(O)C13CC1(COC3=O)C2O (stereo unspecified),-11.6%,,
NC1(C(=O)NC(CCO)c2ccc(Cl)cc2)CCN(c2ncnc3[nH]ccc23)CC1 (stereo unspecified),-41.5%,,
COC(=O)c1ccnc(-c2cc(C(=O)NCCc3ccccc3)ccn2)c1,1.24%,,
COc1cc(OC)c(/C=C/S(=O)(=O)Cc2ccc(OC)c(NCC(=O)O)c2)c(OC)c1,,,inactive
COC(=O)c1cc(OC)cc(OC)c1C(=O)c1c(OC)cc2c(c1O)C1CCCC(C)(O2)O1 (stereo unspecified),3.65%,,
O=C(O)CC1CCC(c2ccc(-c3ccc4nc(C(=O)NCc5ccc(OC(F)(F)F)cc5)cn4c3)cc2)CC1 (stereo unspecified),-3.96%,,
COc1cc2occc2c(O[C@@H]2O[C@H](CO)[C@@H](O)[C@H](O)[C@H]2O)c1CCC(=O)O,2.4%,,
O=C(Nc1nc2ccccc2n1CCc1ccccc1)c1ccccc1,,,inactive

# Tested on: KB-3-1
# Assay: as above
# Settings: Five cell lines viability, CellTiter-Glo ATP luminescence, 48-72 h; max response: stronger effect = lower value
# Procedure, shortened: as §1
SMILES,max response,outcome,Potency
Cn1nnc(-c2ccc(-c3ccc(N4C[C@H](CO)OC4=O)cc3F)cn2)n1,-14%,,
CC(=O)OC1CC2C3(C)CCC(OC(=O)CC(=O)O)C(C)(C)C3CCC2(C)C2(C)CCC(C3(C)CCC(=O)O3)C12 (stereo unspecified),,inactive,
COc1cc(O)cc(/C=C/c2ccc(O[C@@H]3O[C@H](CO)[C@@H](O)[C@H](O)[C@H]3O)cc2)c1,,inactive,
O=S(=O)(c1ccccc1)c1cnc2c(N3CCNCC3)cccc2c1,0.14%,,
CC(C)c1cc(C(=O)N2CC[C@H](NC(=O)C3CC3)C2)n[nH]1,-1.18%,,
CC(=O)OC1C(O)CC2(C)C(CCC(C)C23Cc2c(O)cc(CO)c(C=O)c2O3)C1(C)C (stereo unspecified),6.45%,,
COC(=O)CC(C)(O)CC(=O)OCc1ccc(O[C@@H]2O[C@H](CO)[C@@H](O)[C@H](O)[C@H]2O)cc1 (stereo partly specified),4.52%,,
CC(Cc1cc2c(c(C(N)=O)c1)N(CCCO)CC2)NCCOc1ccccc1OCC(F)(F)F (stereo unspecified),-19.6%,,
O=C1CCC=CC1(O)C(=O)OCc1ccccc1O[C@@H]1O[C@H](CO)[C@@H](O)[C@H](O)[C@H]1O (stereo partly specified),-1.56%,,
Cc1ccccc1C#Cc1ccc(CCC(=O)O)cc1,-11.6%,,
C=C1C(O)CC2C(C(=O)O)=COC(O[C@@H]3O[C@H](COC(=O)/C=C/c4ccc(O)cc4)[C@@H](O)[C@H](O)[C@H]3O)C12 (stereo partly specified),,inactive,
O=C(OC1C=C(CO)C2C(OC3OC(CO)C(O)C(O)C3O)OC=CC12)c1ccc(O)cc1 (stereo unspecified),,inactive,
COC(=O)CC(O)CC(O)/C=C/c1c(C)ccc2c1C(O)CC(C)C2 (stereo unspecified),,inactive,
COc1cc(O)c2c(c1)C1=C[C@H](O)[C@@H](O)C[C@]1(C)OC2=O,9.7%,,
CC(C)c1ccc(CO)cc1O[C@@H]1O[C@H](CO)[C@@H](O)[C@H](O)[C@H]1O,,inactive,
CC(=O)O[C@@H]1[C@H](O)[C@@H](O[C@@H]2O[C@@H](C)[C@H](O[C@@H]3OC[C@@H](O)[C@H](O[C@@H]4OC[C@@H](O)[C@H](O)[C@H]4O)[C@H]3O)[C@@H](O[C@@H]3O[C@H](CO)[C@@H](O)[C@H](O)[C@H]3O)[C@H]2O)[C@H](OC(=O)[C@]23CCC(C)(C)C[C@H]2C2=CCC4[C@@]5(C)CC[C@H](O[C@@H]6O[C@H](C(=O)O)[C@@H](O)[C@H](O[C@@H]7OC[C@@H](O)[C@H](O)[C@H]7O)[C@H]6O[C@@H]6O[C@H](CO)[C@H](O)[C@H](O)[C@H]6O)[C@@](C)(C=O)C5CC[C@@]4(C)[C@]2(C)CC3)O[C@@H]1C (stereo partly specified),-1.2%,,
C/C=C(\C)C(=O)O[C@@H]1CC2[C@@H](CC=C3C[C@@H](O[C@H]4C[C@H](OC)[C@H](O[C@H]5C[C@H](OC)[C@H](O[C@@H]6O[C@H](C)[C@@H](O[C@H]7C[C@H](OC)[C@H](O[C@@H]8O[C@H](CO)[C@@H](O)[C@H](O)[C@H]8O)[C@@H](C)O7)[C@H](OC)[C@H]6O)[C@@H](C)O5)[C@@H](C)O4)CC[C@@]32C)[C@@]2(O)CC[C@H](C(C)=O)[C@@]12C (stereo partly specified),8.46%,,
C=C(CCC1=C(C)[C@H]2[C@H](CC3[C@@H]4CC=C5C[C@@H](O)C[C@@H](O)[C@]5(C)C4[C@H](O)C[C@@]32C)O1)CO[C@@H]1O[C@H](CO)[C@@H](O)[C@H](O)[C@H]1O (stereo partly specified),,,1.72 µM (active)
C[C@@H]1CC[C@@]2(OC1)O[C@H]1C[C@H]3[C@@H]4CC=C5C[C@@H](O)CC[C@]5(C)[C@H]4CC[C@]3(C)[C@H]1[C@@H]2C,-3.17%,,
COC1=CC(=O)CC(C)C12Oc1cc(OC)cc(O)c1C2=O (stereo unspecified),,inactive,
CC(C)(C)NS(=O)(=O)c1cncc(-c2cc(F)c3nc(N)nn3c2)c1,,inactive,
CC(C)=CCc1cc(C(O)C2NC(=O)CNC(=O)C(Cc3c[nH]c4ccccc34)NC(=O)C3CCCN3C(=O)CNC(=O)C(C(C)C)NC(=O)CNC2=O)ccc1O (stereo unspecified) (cyclo(G[X4]GVGPW); configuration not given here),5.04%,,
Cc1cc(N2CCN([C@@H]3CN[C@H](C(=O)N4CCSC4)C3)CC2)n(-c2ccccc2)n1,-12.3%,,
CC(=O)N1CCN(Cc2ccc([C@H](C)Nc3nccc(N4C(=O)OC[C@@H]4C(C)C)n3)cc2)CC1,2.58%,,
C/C(=C\CCC(C)CCO)C(=O)OC1(C)CCC2C(C(=O)O)=COC(OC3OC(CO)C(O)C(O)C3O)C21 (stereo unspecified),,inactive,
Cc1cc(C(N)=O)ccc1-n1c(CCC(=O)O)ccc1-c1ccc(-n2ccnc2)cc1,7.2%,,
NC(=O)c1csc(C2OC(CO)C(O)C2O)n1 (stereo unspecified),,inactive,
COc1c2c(c(CO)c3c1C(=O)OC3)OC1(C)CCC3(O)C(C)(C)OC(=O)CCC3(C)C1C2 (stereo unspecified),,inactive,
CC1=C(C)C(=O)OC(C(C)C2CCC3C4CC=C5CC(OC6OC(COC7OC(CO)C(O)C(O)C7O)C(O)C(O)C6O)CC(O)C5(C)C4CCC23C)C1 (stereo unspecified),8.05%,,
